IL1B secr inh – inflammasome signaling inhibition, IL-1 beta readout. THP-1 LPS/ATP IL-1B secretion, AlphaLISA, 16 h; stronger effect = lower value. activity change, % at 57.5 µM. 360,000 tested, 4.7% active; in the data active = activity change below about -50%; inconclusive = mostly about -30% to -49%
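THP-1 cells pretreated 1 hr with compounds (up to 57.5 uM final), then stimulated with LPS (250 ng/mL final) plus ATP (1.25 mM final); secreted IL-1B measured by AlphaLISA after 16 hr, decreased signal indicating inhibition.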
DT40 TDP1 no CPT – qHTS for Inhibitors of human tyrosyl-DNA phosphodiesterase 1 (TDP1): qHTS in cells in absence of CPT | AID 686978, 2013 | 420,000 tested, 15% active | Potency, µM (titrated, usually from 46.2 µM), for inactives: top-dose activity change, negative = growth inhibition, hits mostly inhibitors | DT40 Tdp1-/- hTDP1 cells, no CPT, ATP luminescence, 48 h; note: potency is the fitted concentration of half-maximal effect; nearly all actives have a fitted effect of over 55% in size
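Growth kinetics read by CellTiter-Glo luminescence after ≥48 hr at 37 °C. Cells: DT40 Tdp1-/- stably carrying human TDP1, 400 per well, compound exposure in the absence of CPT (DMSO vehicle).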
HT1080 IDH1KD tx – kills HT-1080 cells with IDH1 knockdown. HT-1080 IDH1 knockdown viability, ATP luminescence, 48 h. Potency, µM (doses to about 46.1 µM), without a hit: at the highest dose activity, negative = toxicity, actives largely listed as cytotoxic. 360,000 tested, 2% active;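 note: potency is the fitted concentration of half-maximal effect; 0% = DMSO wells and -100% = cell-free medium wells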
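Cytotoxicity counter-line: IDH1KD HT-1080, 48 h, CellTiter-Glo. Curves classed by r2, magnitude and activity.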
HT1080-NT tox – kills 2HG-producing HT-1080-NT fibrosarcoma cells. HT-1080-NT fibrosarcoma viability, CellTiter-Glo ATP luminescence, 48 h. Potency, µM (highest dose often 46.1 µM), for inactives: at the top dose activity, negative = less viability, actives largely listed as cytotoxic. 360,000 tested, 1.6% active. AID 686970;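 note: NT is the 2HG producing partner of a matched IDH1 knockdown line; potency is the fitted concentration of half-maximal effect; 0% = DMSO-treated cells and -100% = media-only wells without cells; nearly all actives have a fitted effect of over 55% in size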
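Viability of the 2HG-overproducing fibrosarcoma line after 48 hours of compound exposure at 37 degrees C was determined by luminescence with CellTiter-Glo, and concentration-effect curves were then fitted and categorized.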
DT40 TDP1 CPT – DT40-hTDP1 cell growth loss with CPT | chicken DT40 Tdp1-/-;hTDP1 cells + 20 nM CPT, ATP luminescence, 48 h | Potency, µM (doses to about 46.2 µM), for inactives: at the highest dose activity change, negative = growth inhibition, most hits filed as inhibitors | 420,000 tested, 12% active; note: potency is the fitted concentration of half-maximal effect; nearly all actives have a fitted effect of over 55% in size
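Cell growth measured by CellTiter-Glo luminescence after a minimum 48 h, 37 C compound exposure with 20 nM CPT in Tdp1-knockout DT40 cells stably expressing hTDP1, seeded 400/well; qHTS titration format.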
* hit, by the source's call; ? = inconclusive; . = not tested or not shown; [ ] = remark or other dose. Sampled rows, rich in hits. Any-hit rate of the full collection: about 19%. Unless noted, calls come from the whole dose curve; as a rule, active = well fitted curve in the direction sought with a large enough effect; inconclusive = small, poorly fitted or top-dose-only effect, or another doubt; inactive = no such curve, though single readings can be large; an effect the other way counts as inactive or inconclusive. Unless noted, % is set by controls: 0 for no effect and ±100 for the full control effect.

SMILES	IL1B secr inh	DT40 TDP1 no CPT	HT1080 IDH1KD tx	HT1080-NT tox	DT40 TDP1 CPT
CC(=O)Nc1ccc(Sc2ncccc2C(=O)Nc2ccc(F)cc2)cn1	61	7.3µM*	?	?	9.2µM*
CC(C)(C)OC(=O)CNC(=O)c1[nH]cnc1C(=O)NCCCCCNC(=O)OC(C)(C)C	1	15µM*	-22%	-10%	23µM*
COCC(=O)Nc1nc(-c2ccc([N+](=O)[O-])cc2)cs1	2	?	1%	11%	-23%
CCCn1nc(NC(=O)c2cccs2)c2cc3cc(OC)ccc3nc21	-18	12µM*	-1%	0%	13µM*
O=C(CC12CCC(CC1)C2)NCc1ccc2c(c1)OCO2	16	-5%	1%	-15%	-9%
NC(=O)NCCc1ccccc1	11	-2%	10%	4%	0%
CCN(CC)CCNC(=O)c1ccc(CS(=O)(=O)c2ccccc2C)o1	6	19%	15%	3%	-4%
Cc1cc(OC(C)C(=O)N2CCC(c3nc4ccccc4o3)CC2)ccc1Cl (centres undefined)	.	15µM*	.	.	23µM*
O=c1[nH]ncc(N2CCCC2)c1Cl	31	3%	5%	-2%	6%
CSc1ccc(CN2CCC2(C)C(=O)NCc2cccs2)cc1 (centres undefined)	0	?	-15%	15%	?
COCC(=O)N1CCC(Oc2ccc(C(=O)N(C)C3CCCCC3)cc2)CC1	0	0%	-5%	-20%	-25%
C=C1CCN([C@@H](Cc2ccccc2)C(=O)NCCCc2ccccc2)S(=O)(=O)c2ccccc21	4	?	-8%	-9%	23µM*
COc1cc(C(=O)N2CCCN(c3nc4cc(C)ccc4cc3C#N)CC2)cc(OC)c1OC	36	?	0%	-8%	21µM*
O=C(Nc1ccc(N2CCN(C(=O)c3cccs3)CC2)cc1)c1cccnc1	-52*	?	23%	24%	?
O=c1cc(CSc2nnc(NC3CCCCC3)s2)nc2sccn12	38	-7%	2%	-5%	21%
Cc1ccc(NCC(=O)Nc2ccc(Br)cc2)cc1F	-8	-36%	13%	8%	-17%
CCOC(CCn1c(SCc2cccc([N+](=O)[O-])c2)nc2ccccc2c1=O)OCC	-29	?	-28%	?	16µM*
O=C(Nc1cc(Cl)ccc1N1CCOCC1)C1=COCCO1	-9	-22%	-12%	-4%	0%
CCOC(=O)c1cnc(-n2nc(C)cc2C)nc1Nc1ccc(C)cc1	0	5.2µM*	2%	7%	4.6µM*
COc1ccc(C(C(=O)Nc2ccc3c(c2)OCCO3)n2c(=O)c(-c3ccco3)nc3ccccc32)cc1 (centres undefined)	24	21µM*	13µM*	?	12µM*
CCCCCCC[n+]1ccc(/C=C/c2c[nH]c3ccccc23)cc1	.	0.32µM*	.	.	0.28µM*
CC(C)(C)C1CCc2c(C(=O)NNC(=O)CCC(=O)O)csc2C1 (centres undefined)	-1	-6%	18%	20%	-2%
O=C(Nc1nc(-c2cccs2)cs1)c1ccc(Cl)cc1	-6	15µM*	?	?	26µM*
CCOC(=S)SSC(=S)OCC	.	-13%	.	.	7%
Cc1nc(SCC(=O)NCc2ccco2)c2c3c(sc2n1)CCCC3	-9	?	?	-7%	?

Compound activity (PubChem BioAssay)
